Test [1] concerns the target Lysosomal acid glucosylceramidase (Homo sapiens) (UniProt P04062). Briefly: Glucocerebrosidase-p2 (AID 348; in the data active = potency below about 10 µM; note: potency is the fitted concentration of half-maximal effect). Conditions: purified GBA, blue fluorogenic substrate, 40 min. The procedure, abridged: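 Compounds titrated from 0.6 nM upwards against 0.2 nM enzyme in pH 5.9 citric acid/KH2PO4, taurocholate, tween-20; blue fluorogenic substrate 80 uM, 40 min room temperature, stopped and read Ex 365/Em 440 for AC50.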

The nature of test [2]: AP1 Signaling Pathway (AID 357).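 Note: ME-180 reporter cells stimulated with EGF at its EC50 level; % is set by controls: 0 for no effect and ±100 for the full control effect.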 Conditions: ME-180 AP-1-bla reporter, EGF-induced, beta-lactamase ratio, 5 h; at 7.69 µM (top of the series) unless noted. A digest of the protocol:
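In this screen, ME-180 cells in Opti-MEM with 0.5% dialyzed FBS received EC50 EGF and compound titrations for 5 h. AP-1 reporter beta-lactamase was detected via CCF4 ratio, giving AC50 for positive and negative modulators.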

For test [3], the target named is Cytochrome P450 1A2 (Homo sapiens) (UniProt P05177). Briefly: p450-cyp1a2 (AID 410; calls by dose curve; note: potency is the fitted concentration of half-maximal effect;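 for activity change, negative = inhibition: -100% = full effect of reference inhibitor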). Conditions: recombinant CYP1A2, luciferin-ME demethylation, luminescence; series mostly up to 57 µM. The procedure, abridged: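 Human CYP1A2 (20nM) demethylated Luciferin-ME at its Km (100uM) in 100mM KPO4. After 10 min compound preincubation, NADPH regeneration ran the reaction 60 min at room temperature. Luciferin was read by luminescence, normalized to 57 uM furafylline.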

The nature of test [4]: NFAT Signaling Pathway (AID 444).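 Note: carbachol stimulus at about its EC50 of 1 µM final; % is set by controls: 0 for no effect and ±100 for the full control effect.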 Conditions: Jurkat NFAT-bla M1, carbachol, beta-lactamase ratio, 5 h; at 7.69 µM (top of the series) unless noted. The procedure, abridged: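 Jurkat cells carrying an NFAT-driven β-lactamase reporter and co-transfected muscarinic M1 receptor were treated with compound plus carbachol (1 uM final, an EC50 level) for 5 h at 37 °C. CCF4 loading followed for 1 h at RT; 460/530 nm ratio gave %activity.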

A short description of test [5]: Stat Signaling Pathway (AID 446).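 Note: ME-180 cervical cancer cells given 40 pM IL-6 alongside compound; SIE-controlled beta-lactamase reporter measured as 460/530 nm FRET emission ratio; % is set by controls: 0 for no effect and ±100 for the full control effect.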 Conditions: ME-180 SIE beta-lactamase reporter, IL-6 stimulated, 5 h; at 7.69 µM (top of the series) unless noted. A digest of the protocol: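 IL-6/STAT signaling read in ME-180 cells via an SIE beta-lactamase reporter. Stimulus was 40 pM IL-6 (its AC50) for 5 hrs, so both activation and inhibition register.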
For test [6], the target named is Glucocorticoid receptor (Homo sapiens) (UniProt P04150). Put plainly: GR-EFC Redistribution (AID 451; calls by dose curve; note: potency is the fitted concentration of half-maximal effect). Conditions: CHO-K1 GR-EFC translocation, beta-gal luminescence, 2 h. A digest of the protocol: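 CHO-K1 cells stably expressing nuclear-localized β-gal enzyme acceptor and GR fused C-terminally to the enzyme donor fragment; ligand-driven nuclear translocation restores β-gal by complementation. Compounds titrated up to 46 uM final, 2 h at 37 °C; luminescence read.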

The target of test [7] is Mitogen-activated protein kinase 10 (Mus musculus) (UniProt Q61831). Briefly: JNK3 AlphaScreen Assay (AID 530).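 Note: kinase came from lysate of stimulated human HepG2 cells; signal reports phosphorylation of biotinylated GST-cJun 1-79 at Ser73 with 10 µM ATP; % is set by controls: 0 for no effect and ±100 for the full control effect.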 Conditions: JNK3 lysate, c-Jun phosphorylation; series mostly up to 57.1 µM. A digest of the protocol:
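JNK3 came from HepG2 lysates pre-activated with IL-1beta and TNF-alpha and phosphorylated biotinylated GST-cJun (1-79) at 10 uM ATP, pH 7.6, room temperature. Compounds were titrated. AlphaScreen signal used anti-phospho-cJun (Ser73) antibody.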

Test [8] deals with 3',5'-cyclic-AMP phosphodiesterase 4B (Homo sapiens) (UniProt Q07343). Put plainly: qHTS Assay for Inhibitors of PDE-IV (AID 607; active = well fitted activation curve with a large enough effect in the main read-out, with a control signal flat, not every such curve was filed as active; note: % of control where 0% means no effect). Conditions: HEK293 ACTOne CNG channel cells, membrane potential fluorescence; series mostly up to 22.9 µM. The procedure, abridged: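 Live HEK293 cells with a modified cyclic nucleotide-gated (CNG) channel report intracellular cAMP via membrane-potential dye fluorescence (ex 535/em 590 nm). Endogenous PDE-IV was targeted. Compounds were tested at up to 22.9 uM final; RO 20-1724 100 uM served as control.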
On the technique in general: In qHTS, concentration-response curves come from the screen itself.

A short description of test [9]: Primary qHTS for small molecule stabilizers of the endoplasmic reticulum resident proteome: Secreted ER Calcium Modulated Protein (SERCaMP) assay (AID 1508630; active = well fitted curve in the direction sought with a large enough effect; an effect the other way counts as inactive or inconclusive; note: % is set by controls: 0 for no effect and ±100 for the full control effect). Conditions: SH-SY5Y GLuc-SERCaMP (Gaussia luciferase released on ER calcium loss) secretion, thapsigargin, luminescence; series mostly up to 38.4 µM. A digest of the protocol:
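GLuc-SERCaMP-expressing SH-SY5Y cells, pretreated 16 h with compound, are challenged with thapsigargin to empty ER calcium stores; after 4 h, coelenterazine is added directly to the medium and luminescence is imaged.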

Test [10] has as its target Glucocorticoid receptor (Homo sapiens) (UniProt P04150). Briefly: GR-GFP Redistribution (AID 450;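 active = compounds whose dose series gives a full or clear partial fitted curve of increased nuclear translocation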; note: potency is the fitted concentration of half-maximal effect). Conditions: U2OS GR-GFP nuclear translocation, laser cytometry, 2 h.
The target in test [11] is Cytochrome P450 3A4 (Homo sapiens) (UniProt P08684). Put plainly: qHTS Assay for Inhibitors and Substrates of Cytochrome P450 3A4 (AID 884; active = well fitted curve in the direction sought with a large enough effect; an effect the other way counts as inactive or inconclusive; note: potency is the fitted concentration of half-maximal effect; nearly all actives have a fitted effect of over 50% in size). Conditions: recombinant CYP3A4, Luciferin-PPXE luminescence; series mostly up to 57.1 µM. A digest of the protocol: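 20 nM human CYP3A4 with 25 uM Luciferin-PPXE (at KM) in 200 mM KPO4, preincubated 10 min with compound; NADPH regeneration started a 60 min RT reaction. Luciferin detected by luminescence, normalized to 57 uM ketoconazole as full inhibition.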

The target is the same in test [12]. Put plainly: qHTS Assay for Activators of Cytochrome P450 3A4 (AID 885; active = well fitted curve in the direction sought with a large enough effect; an effect the other way counts as inactive or inconclusive; note: nearly all actives have a fitted effect of over 65% in size). Conditions: recombinant CYP3A4, Luciferin-PPXE luminescence, 60 min; series mostly up to 57.1 µM. A digest of the protocol:
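Quantitative HTS format: compounds preincubated with 20nM human CYP3A4 and Luciferin-PPXE substrate at KM, reaction started by NADPH regeneration, stopped after 60 min, luciferase luminescence read 20 min later.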

Test [13] addresses Cytochrome P450 2C19 (Homo sapiens) (UniProt P33261). Briefly: qHTS Assay for Inhibitors and Substrates of Cytochrome P450 2C19 (AID 899; active = well fitted curve in the direction sought with a large enough effect; an effect the other way counts as inactive or inconclusive; note: potency is the fitted concentration of half-maximal effect; nearly all actives have a fitted effect of over 60% in size). Conditions: recombinant CYP2C19, luciferin-H EGE luminescence; series mostly up to 57.1 µM. A digest of the protocol: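 Human CYP2C19 (5nM) with Luciferin-H EGE at 10uM (its KM) in 50mM KPO4 was preincubated with compound for 10 min at 37C. NADPH regeneration started a 60 min 37C reaction. Luciferin was read by luminescence, normalized to 57uM ketoconazole.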

A short description of test [14]: Confirmation and Secondary Assay for Modulators of Hemoglobin Beta Chain Splicing at IVS2 654 locus (AID 910; active = well fitted curve in the direction sought with a large enough effect; an effect the other way counts as inactive or inconclusive;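 note: per-well total GFP intensity by laser scanning cytometry after 2-day treatment; % of control where 0% means no effect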). Conditions: HeLa EGFP-654 splicing reporter, GFP fluorescence, 48 h; series mostly up to 38.3 µM. A digest of the protocol:
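HeLa cells stably carrying EGFP interrupted by mutant beta-globin IVS2-654 intron (CMV-driven) were treated with compound for 2 days at 37C; corrected splicing was scored as total peak GFP intensity per well (488 nm excitation, 500-520 nm emission).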

Test [15] is described as follows: Confirmation and Secondary Assay for Modulators of Hemoglobin Beta Chain Splicing at IVS2 705 locus (AID 930; active = well fitted curve in the direction sought with a large enough effect; an effect the other way counts as inactive or inconclusive;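 note: HeLa cells stably expressing the EGFP-705 splicing reporter; % of control where 0% means no effect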). Conditions: HeLa EGFP-705 splicing reporter, GFP fluorescence, 48 h; series mostly up to 38.3 µM. The procedure, abridged: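 Stable HeLa line with EGFP disrupted by mutant beta-globin intron 2 (705). Overnight attachment, then 2 days of compound at 37C, 5% CO2. Signal: peak GFP intensity summed over objects 5-250 µm.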

Test [16] has as its target Ubiquitin carboxyl-terminal hydrolase 1 (Homo sapiens) (UniProt O94782). Put plainly: Inhibitors of USP1/UAF1: Pilot qHTS (AID 504865; active = well fitted curve in the direction sought with a large enough effect; an effect the other way counts as inactive or inconclusive;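 note: rhodamine fluorescence freed from ubiquitin-rhodamine substrate followed over time; top concentration of the series differs between compounds; % is set by controls: 0 for no effect and ±100 for the full control effect; nearly all actives have a fitted effect of over 35% in size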). Conditions: purified USP1/UAF1, Ub-rhodamine cleavage fluorescence; series mostly up to 54.9 µM. A digest of the protocol: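 USP1/UAF1 complex (1nM) preincubated with compound 15 min at room temperature, then Ub-Rho substrate (150nM final) added. Fluorescence read kinetically at 480/540 nm, 6 reads every 60 seconds. Buffer: 50mM HEPES pH 7.8, 0.5mM EDTA, 0.1 mg/ml BSA, 1mM TCEP, 0.01% Tween-20.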

The target in test [17] is Cytochrome P450 2C9 (Homo sapiens) (UniProt P11712). Briefly: qHTS Assay for Inhibitors and Substrates of Cytochrome P450 2C9 (AID 883; active = well fitted curve in the direction sought with a large enough effect; an effect the other way counts as inactive or inconclusive; note: nearly all actives have a fitted effect of over 60% in size; note: potency is the fitted concentration of half-maximal effect). Conditions: recombinant CYP2C9, luciferin-H luminescence, 60 min; series mostly up to 57.1 µM. A digest of the protocol: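 Human CYP2C9 (10nM) hydroxylated Luciferin-H (100uM, at its KM) to luciferin in 25mM KPO4. Compound was preincubated 10 min at 37C, then NADPH regeneration started a 60 min reaction at 37C. Luminescence was read after detection reagent, normalized to 57uM sulphaphenazole.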

Test [18] deals with Cytochrome P450 2D6 (Homo sapiens) (UniProt P10635). Briefly: qHTS Assay for Inhibitors and Substrates of Cytochrome P450 2D6 (AID 891; active = well fitted curve in the direction sought with a large enough effect; an effect the other way counts as inactive or inconclusive; note: potency is the fitted concentration of half-maximal effect; nearly all actives have a fitted effect of over 60% in size). Conditions: recombinant CYP2D6, luciferin-ME EGE luminescence; series mostly up to 57.1 µM. The procedure, abridged:
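Human CYP2D6 (5 nM) with 30 uM Luciferin-ME EGE (at Km) in 100 mM KPO4, compound preincubated 10 min, then NADPH regeneration system for 60 min at room temperature. Luciferin read by luminescence; normalized to 1.43 uM quinidine.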

Test [19] can be described thus: qHTS Assay for Identification of Small Molecule Agonists for Hypoxia Response Element Signaling Pathway (AID 914; active = well fitted activation curve with a large enough effect in the signal ratio, with a control signal flat, not every such curve was filed as active; the % refers to the signal ratio; note: % of control where 0% means no effect). Conditions: ME-180 (cervical carcinoma) HRE-bla reporter, beta-lactamase ratio, CoCl2, 17 h; activation: hits give high values. A digest of the protocol:
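Reporter activity (beta-lactamase, CCF4 460nm/530nm ratio) in HRE-bla ME-180 cells is recorded after 17 h compound exposure with EC50 CoCl2 at 37 degrees Celsius. AC50 values come from titration data.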

Unmarked numbers belong to inactive results. Inconclusive results are not listed. Calls of active or inactive are those of the source. Unless noted, calls come from the whole dose curve; as a rule, active = well fitted curve in either direction with a large enough effect (not every such curve was filed as active); inconclusive = small, poorly fitted or top-dose-only effect, or another doubt; inactive = flat fitted curve, though single readings scatter.

Chain of Cytochrome P450 3A4 (Homo sapiens) (P08684 whole entry, looked up): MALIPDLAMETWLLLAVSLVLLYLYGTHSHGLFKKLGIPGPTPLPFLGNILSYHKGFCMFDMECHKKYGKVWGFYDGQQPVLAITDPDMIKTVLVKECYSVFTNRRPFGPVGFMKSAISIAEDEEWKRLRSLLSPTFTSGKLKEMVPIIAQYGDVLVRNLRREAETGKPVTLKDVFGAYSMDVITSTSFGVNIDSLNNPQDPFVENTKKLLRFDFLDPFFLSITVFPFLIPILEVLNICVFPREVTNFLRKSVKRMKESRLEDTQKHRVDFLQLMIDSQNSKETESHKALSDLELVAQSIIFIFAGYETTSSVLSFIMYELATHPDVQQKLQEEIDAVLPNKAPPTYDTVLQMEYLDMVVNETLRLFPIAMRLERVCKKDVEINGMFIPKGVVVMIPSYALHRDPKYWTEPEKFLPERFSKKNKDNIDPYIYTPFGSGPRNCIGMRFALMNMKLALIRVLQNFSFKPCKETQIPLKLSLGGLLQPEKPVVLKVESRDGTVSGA
Chain of Glucocorticoid receptor (Homo sapiens) (P04150 whole entry, looked up, the tested form may be a part): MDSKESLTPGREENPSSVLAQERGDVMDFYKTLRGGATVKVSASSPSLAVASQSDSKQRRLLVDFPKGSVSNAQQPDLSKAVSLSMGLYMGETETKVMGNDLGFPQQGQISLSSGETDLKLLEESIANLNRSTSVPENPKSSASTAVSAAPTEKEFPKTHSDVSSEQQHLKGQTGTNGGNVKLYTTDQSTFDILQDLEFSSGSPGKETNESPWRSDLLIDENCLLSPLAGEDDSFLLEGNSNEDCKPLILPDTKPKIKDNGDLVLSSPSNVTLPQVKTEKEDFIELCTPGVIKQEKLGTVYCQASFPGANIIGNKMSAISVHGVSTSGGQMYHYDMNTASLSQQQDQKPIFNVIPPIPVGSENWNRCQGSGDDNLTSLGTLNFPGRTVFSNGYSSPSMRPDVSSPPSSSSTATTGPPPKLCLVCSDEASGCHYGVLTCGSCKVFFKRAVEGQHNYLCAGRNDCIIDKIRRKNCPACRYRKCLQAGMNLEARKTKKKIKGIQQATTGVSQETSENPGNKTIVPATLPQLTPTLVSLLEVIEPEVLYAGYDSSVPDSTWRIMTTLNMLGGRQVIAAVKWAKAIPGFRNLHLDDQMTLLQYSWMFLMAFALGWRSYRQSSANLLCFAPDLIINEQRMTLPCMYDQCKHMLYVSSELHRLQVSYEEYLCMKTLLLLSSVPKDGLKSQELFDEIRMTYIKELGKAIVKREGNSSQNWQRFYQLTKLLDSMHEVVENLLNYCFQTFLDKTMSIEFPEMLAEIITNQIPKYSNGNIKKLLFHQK
Chain of Cytochrome P450 1A2 (Homo sapiens) (P05177 whole entry, looked up): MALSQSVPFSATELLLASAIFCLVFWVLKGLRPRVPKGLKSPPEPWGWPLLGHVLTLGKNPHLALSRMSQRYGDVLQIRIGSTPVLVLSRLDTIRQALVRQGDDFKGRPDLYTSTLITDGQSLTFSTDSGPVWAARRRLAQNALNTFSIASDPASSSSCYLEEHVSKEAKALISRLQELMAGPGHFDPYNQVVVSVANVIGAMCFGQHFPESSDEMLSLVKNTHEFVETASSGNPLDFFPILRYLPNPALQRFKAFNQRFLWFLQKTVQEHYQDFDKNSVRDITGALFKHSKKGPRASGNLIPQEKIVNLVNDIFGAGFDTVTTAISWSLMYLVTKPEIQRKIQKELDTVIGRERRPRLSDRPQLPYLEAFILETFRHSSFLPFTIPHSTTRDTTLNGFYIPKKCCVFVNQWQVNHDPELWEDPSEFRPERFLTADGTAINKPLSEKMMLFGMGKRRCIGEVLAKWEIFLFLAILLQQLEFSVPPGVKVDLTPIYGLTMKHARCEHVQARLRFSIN
Chain of 3',5'-cyclic-AMP phosphodiesterase 4B (Homo sapiens) (Q07343 whole entry, looked up): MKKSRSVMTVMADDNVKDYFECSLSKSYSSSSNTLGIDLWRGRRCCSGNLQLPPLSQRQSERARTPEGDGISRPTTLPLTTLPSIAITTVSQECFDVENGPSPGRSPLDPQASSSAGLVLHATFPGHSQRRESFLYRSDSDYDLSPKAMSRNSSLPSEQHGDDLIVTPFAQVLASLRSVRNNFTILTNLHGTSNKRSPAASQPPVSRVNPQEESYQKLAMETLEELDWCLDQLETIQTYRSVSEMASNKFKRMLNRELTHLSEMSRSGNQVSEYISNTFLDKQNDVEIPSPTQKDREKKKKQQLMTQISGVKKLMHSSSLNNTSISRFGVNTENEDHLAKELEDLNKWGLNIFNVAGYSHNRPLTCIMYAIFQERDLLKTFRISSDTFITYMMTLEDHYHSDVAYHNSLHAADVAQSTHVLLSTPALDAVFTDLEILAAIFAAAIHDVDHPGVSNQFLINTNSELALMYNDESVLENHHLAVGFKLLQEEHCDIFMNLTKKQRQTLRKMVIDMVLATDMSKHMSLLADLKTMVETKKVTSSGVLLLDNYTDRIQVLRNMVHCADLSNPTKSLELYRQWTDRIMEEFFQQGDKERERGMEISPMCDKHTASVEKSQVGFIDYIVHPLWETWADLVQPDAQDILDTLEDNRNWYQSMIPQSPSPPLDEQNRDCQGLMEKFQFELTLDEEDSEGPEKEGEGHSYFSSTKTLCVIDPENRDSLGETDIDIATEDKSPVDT
Chain of Lysosomal acid glucosylceramidase (Homo sapiens) (P04062 whole entry, looked up): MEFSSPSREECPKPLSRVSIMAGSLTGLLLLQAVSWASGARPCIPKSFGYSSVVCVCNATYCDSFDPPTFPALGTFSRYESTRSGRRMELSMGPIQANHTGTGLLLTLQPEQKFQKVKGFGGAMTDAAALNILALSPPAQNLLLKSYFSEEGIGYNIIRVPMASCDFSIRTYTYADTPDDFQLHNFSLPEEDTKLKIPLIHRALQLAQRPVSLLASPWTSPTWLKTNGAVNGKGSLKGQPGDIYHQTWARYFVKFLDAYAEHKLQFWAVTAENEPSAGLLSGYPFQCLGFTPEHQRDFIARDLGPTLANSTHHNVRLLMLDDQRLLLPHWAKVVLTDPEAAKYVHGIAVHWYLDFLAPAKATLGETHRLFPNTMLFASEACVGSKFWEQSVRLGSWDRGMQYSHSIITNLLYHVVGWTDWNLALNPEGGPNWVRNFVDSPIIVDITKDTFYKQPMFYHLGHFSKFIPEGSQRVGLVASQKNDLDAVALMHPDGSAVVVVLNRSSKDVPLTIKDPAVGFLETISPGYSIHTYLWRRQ
Chain of Ubiquitin carboxyl-terminal hydrolase 1 (Homo sapiens) (O94782 whole entry, looked up): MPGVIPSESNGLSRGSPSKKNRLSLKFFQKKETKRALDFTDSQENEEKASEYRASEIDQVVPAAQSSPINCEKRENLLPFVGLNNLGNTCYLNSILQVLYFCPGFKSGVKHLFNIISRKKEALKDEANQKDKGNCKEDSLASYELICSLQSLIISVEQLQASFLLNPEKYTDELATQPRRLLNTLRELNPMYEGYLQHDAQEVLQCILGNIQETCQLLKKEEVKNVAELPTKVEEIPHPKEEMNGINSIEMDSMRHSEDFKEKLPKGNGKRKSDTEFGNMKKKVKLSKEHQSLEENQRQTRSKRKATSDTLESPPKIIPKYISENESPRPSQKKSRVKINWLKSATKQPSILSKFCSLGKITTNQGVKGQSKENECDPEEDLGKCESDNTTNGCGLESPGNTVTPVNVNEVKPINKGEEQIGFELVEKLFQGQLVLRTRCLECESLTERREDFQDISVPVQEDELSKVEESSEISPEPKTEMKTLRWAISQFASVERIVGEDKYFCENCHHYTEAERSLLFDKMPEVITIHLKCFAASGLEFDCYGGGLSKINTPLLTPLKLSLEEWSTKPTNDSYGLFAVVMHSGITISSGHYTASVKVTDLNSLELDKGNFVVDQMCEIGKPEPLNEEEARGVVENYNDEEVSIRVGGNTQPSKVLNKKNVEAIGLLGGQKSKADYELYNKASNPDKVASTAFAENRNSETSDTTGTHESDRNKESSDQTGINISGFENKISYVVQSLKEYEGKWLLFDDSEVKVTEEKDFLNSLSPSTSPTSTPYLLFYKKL
Chain of Cytochrome P450 2C9 (Homo sapiens) (P11712 whole entry, looked up): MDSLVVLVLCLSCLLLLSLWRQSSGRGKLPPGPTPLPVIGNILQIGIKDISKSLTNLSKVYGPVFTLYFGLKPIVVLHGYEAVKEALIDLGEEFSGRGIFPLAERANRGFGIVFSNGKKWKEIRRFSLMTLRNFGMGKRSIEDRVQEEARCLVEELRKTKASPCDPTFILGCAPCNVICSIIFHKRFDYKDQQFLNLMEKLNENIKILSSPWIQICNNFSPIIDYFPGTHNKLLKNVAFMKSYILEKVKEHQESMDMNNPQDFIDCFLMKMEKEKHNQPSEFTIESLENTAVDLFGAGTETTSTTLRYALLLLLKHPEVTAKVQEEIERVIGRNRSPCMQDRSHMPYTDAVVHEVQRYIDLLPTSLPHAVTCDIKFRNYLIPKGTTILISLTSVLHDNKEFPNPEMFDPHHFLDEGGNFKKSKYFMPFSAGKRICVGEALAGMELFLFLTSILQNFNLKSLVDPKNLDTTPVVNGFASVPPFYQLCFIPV
Chain of Cytochrome P450 2D6 (Homo sapiens) (P10635 whole entry, looked up): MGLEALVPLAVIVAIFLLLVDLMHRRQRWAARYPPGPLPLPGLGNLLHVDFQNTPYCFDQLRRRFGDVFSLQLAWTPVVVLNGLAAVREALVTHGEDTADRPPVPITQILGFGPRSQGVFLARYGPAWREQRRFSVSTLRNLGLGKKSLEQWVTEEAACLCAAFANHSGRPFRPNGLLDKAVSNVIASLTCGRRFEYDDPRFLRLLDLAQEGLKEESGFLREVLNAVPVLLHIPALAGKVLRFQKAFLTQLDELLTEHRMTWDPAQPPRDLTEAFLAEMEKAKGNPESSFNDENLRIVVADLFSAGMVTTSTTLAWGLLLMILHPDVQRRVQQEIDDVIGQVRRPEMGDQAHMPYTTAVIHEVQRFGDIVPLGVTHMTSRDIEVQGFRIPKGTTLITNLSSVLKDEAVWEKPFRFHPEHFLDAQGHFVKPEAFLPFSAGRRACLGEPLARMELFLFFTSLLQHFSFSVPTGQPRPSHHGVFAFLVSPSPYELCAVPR

For the compound `CS(=O)(=O)N1CCC2(CCN(Cc3nccs3)CC2)CC1`, the Potency in [1] is more than 11.4 µM; in [6], more than 46 µM. The figures for the activity change, negative = inhibition in [2] and in test [4] were 3.17% and 9.85%, respectively. Besides, the Potency entry in test [3], in test [7] and in [8] was “inactive” throughout. Further, the activity, negative = inhibition in test [5] was -5.91%. The outcome in test [9] was inactive.

In the case of `N#Cc1cccc(-c2cc(-n3ccnc3)ncn2)c1`, the Potency is more than 11.4 µM in test [1]; 0.126 µM (active) in test [3]; more than 46 µM in [10]; 0.398 µM (active) in [11]; 0.158 µM (active) in test [13]. The figures for the activity change, negative = inhibition in test [2] and in test [4] were 0.101% and 4.55%, respectively. In test [5], the activity, negative = inhibition was 10.7%. The Potency result in test [7], in [8], in test [12], in test [14] and in [16] was “inactive” each time. Besides, the call in test [15] and in test [9] was inactive.

With `COc1cccc(-c2cncnc2NCCc2cnc[nH]2)c1`, the Potency in [1] is more than 11.4 µM; in test [3], 0.398 µM (active); in [6], more than 46 µM; in [17], 0.251 µM (active); in test [11], 0.631 µM (active); in test [18] it was 7.94 µM (active). The activity change, negative = inhibition is -20.9% in test [2] and -4.17% in [4]. Besides, the activity, negative = inhibition in test [5] is -17%. For the same compound, the Potency result in test [7], in [8], in [12], in test [14] and in test [16] was “inactive” in each case. Moreover, the compound was classed as inactive in test [15] and in test [9].

With `CS(=O)(=O)N1CCC2(CCCN(C(=O)Nc3cccc(F)c3)C2)CC1`, the Potency was more than 11.4 µM in test [1] and more than 46 µM in [6]. Further, the activity change, negative = inhibition in [2] is 3.4%; in test [4], 10.8%. Further, the Potency result in test [3], in test [7] and in test [8] was “inactive” each time. Also, the activity, negative = inhibition in test [5] was -4.84%. In addition, the result in [9] was inactive.

Consider `COc1ccc(NC(=O)N2CCC3(CC2)CCN(C(=O)c2ccco2)CC3)cc1`, for which the values for the Potency in test [1], in test [3] and in test [6] were more than 11.4 µM, 20 µM (active) and more than 46 µM, respectively. For the same compound, the results for the activity change, negative = inhibition in [2] and in test [4] were -4.61% and 3.53%, respectively. Further, in [5], the activity, negative = inhibition is -1.71%. Besides, the Potency entry in [7] and in test [8] was “inactive” throughout. The result in test [9] was inactive.

As to `COCC(=O)N1CCC2(CC1)CN(Cc1ccccc1OC)C2`, the Potency was more than 11.4 µM in test [1] and more than 46 µM in test [6]. Besides, the activity change, negative = inhibition in test [2] was -2.68%; in test [4], 9.66%. For the same compound, the Potency result in [3], in test [7] and in test [8] was “inactive” in each case. The activity, negative = inhibition in test [5] was 14.6%. Further, the outcome in test [9] was inactive.

As for `O=C(c1cnccn1)N1CCC2(CC1)CN(Cc1nccs1)C2`, the Potency in test [1] was more than 11.4 µM; in [6], more than 46 µM. The activity change, negative = inhibition in test [2] was -5.34%; in test [4] it was -5.05%. In addition, the Potency result in test [3], in [7] and in [8] was “inactive” each time. The activity, negative = inhibition in [5] was -2.27%. In addition, the outcome in test [9] was inactive.

For `COC(=O)N1CCC2(CCCN(C(=O)Nc3ccccc3)C2)CC1`, the Potency is more than 11.4 µM in [1] and more than 46 µM in test [6]. The activity change, negative = inhibition in test [2] is -8.56%; in [4] it was 8.44%. The Potency result in [3], in test [7] and in test [8] was “inactive” in each case. The activity, negative = inhibition in test [5] was -0.296%. Also, the result in [9] was inactive.

For `COc1ccc(NC(=O)N2CC[C@@]3(CCCN(C(=O)c4c(C)noc4C)C3)C2)cc1`, the Potency is more than 11.4 µM in [1] and more than 46 µM in test [6]. The activity change, negative = inhibition in test [2] was -9.74%; in [4], -10.6%. The Potency result in [3], in test [7], in [8], in [17] and in test [12] was “inactive” in each case. Also, the activity, negative = inhibition in test [5] was -10.2%. In addition, in test [19], the activation is -0.633%. Moreover, the result in test [9] was inactive.

(Values after PubChem BioAssay (NCATS).)
